PubChem BioAssay (NCI)
Compounds without any hit were thinned out: in the full panel of roughly 83,000, 20% have a hit.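 Single-dose data. Exposure time 48 hours. Values below 10 considered active.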 Values without a mark were called inactive. Calls of active or inactive are those of the source.

Key:
Test in all cases: NCI-60 one-dose screen, 48 h (100 = growth as untreated, 0 = no growth, -100 = all killed)
Conditions in all cases: 10 µM unless noted
[1] = system: NCI-H23 lung
[2] = system: NCI-H226 lung
[3] = system: NCI-H322M lung
[4] = system: HOP-62 NSCLC
[5] = system: NCI-H460 lung
[6] = system: HOP-92 NSCLC
[7] = system: NCI-H522 lung
[8] = system: A549/ATCC NSCLC
[9] = system: 786-0 renal
[10] = system: COLO 205 colon
[11] = system: DU-145 prostate
[12] = system: K-562 leukemia
[13] = system: MALME-3M melanoma
[14] = system: MDA-MB-231 breast
[15] = system: RXF 393 renal
[16] = system: SF-268 CNS
[17] = system: SF-295 CNS
[18] = system: SF-539 CNS
[19] = system: UACC-257 melanoma
[20] = system: M14 melanoma

Row | SMILES | growth [1] | growth [2] | growth [3] | growth [4] | growth [5] | growth [6] | growth [7] | growth [8] | growth [9] | growth [10] | growth [11] [%] | growth [12] | growth [13] | growth [14] | growth [15] | growth [16] | growth [17] | growth [18] | growth [19] | growth [20]
1 | COc1ccc(-c2cc(C(=O)N3N=C(c4ccc(N)cc4)CC3c3ccc(Cl)cc3)c3cc(OC)ccc3n2)cc1 (stereo not given) | 67.6% | 89.1% | 90.9% | 66.6% | 105% | 59.2% | 44.9% | 86.5% | 19.2% | 96.3% | 83.7 | 14.6% | 62.1% | 85% | 78.9% | 68.4% | 66.7% | 15.4% | 77.2% | 5.95% (active)
2 | O=C(Nc1cc(Cl)cc(Cl)c1)Oc1c(Cl)c(Cl)c(Cl)c(Cl)c1Cl | 57% | 72.5% | 99.2% | 94.4% | 72.6% | -18.7% (active) | 38.9% | 71.2% | 81.1% | 80.7% | 83.7 | 41.4% | 80.6% | 77.8% | 79.7% | 77.3% | 59.8% | 76.8% | 83.7% | 87.3%
3 | CN(C)CCCNC(=O)c1cncnc1Nc1ccc2c(ccn2Cc2cccc(F)c2)c1 | 95.6% | 99.4% | 98.6% | 99.9% | 95.5% | 78.3% | 98.2% | 84.9% | 79.5% | 84.6% | 97.8 | 37.5% | 81.9% | 67.6% | 70.9% | 85.6% | 106% | 83.7% | 84.4% | 107%
4 | COC1C(O)CC(OC2CC(OC3CC(O[C@@H]4C(=O)c5c(cc6cc(OC7CC(OC8CC(O)C(O)C(C)O8)C(O)C(C)O7)c(C)c(O)c6c5O)CC4[C@H](OC)C(=O)C(C)=O)OC(C)C3O)OC(C)C2O)OC1C (stereo not given in full) | -23.8% (active) | -10.8% (active) | -8.5% (active) | -20.1% (active) | 8.4% (active) | -6.32% (active) | -35.4% (active) | 1.9% (active) | 4.33% (active) | -47.6% (active) | 10.4 | 2.1% (active) | -30.6% (active) | 6.75% (active) | -56.3% (active) | 2.33% (active) | 0.867% (active) | -20.8% (active) | -23.4% (active) | -34.4% (active)
5 | CCN(CC)CCCC(Cc1ccccc1)Nc1c2ccc(Cl)cc2nc2ccc(OC)cc12 (stereo not given) | 67.1% | 84.4% | 9.3% (active) | 67.3% | 28.6% | -4.73% (active) | 1.88% (active) | 39.3% | -22.6% (active) | -42.3% (active) | 62.3 | -39.2% (active) | -78.3% (active) | -31.3% (active) | -51.7% (active) | 51.9% | -37.9% (active) | -87.5% (active) | -40.8% (active) | -76.9% (active)
6 | CSc1nc(-c2ccco2)c(C#N)c(=O)n1C | 66.1% | 101% | 89.6% | 89.5% | 105% | 91.6% | 100% | 100% | 104% | 97.2% | 106 | 101% | 88.8% | 107% | 112% | 106% | 97.9% | 89.7% | 96.9% | 108%
7 | c1ccc(-c2nc3ccccc3[nH]2)c(OCCCCCOc2ccccc2-c2nc3ccccc3[nH]2)c1 | 80.1% | 85.2% | 103% | 124% | 59.6% | -21.4% (active) | 66.1% | 8.77% (active) | 93% | 112% | 39.9 | -11.6% (active) | 66.2% | 70.5% | 81.1% | 55.1% | 87.3% | 7.96% (active) | 71% | 95.1%
8 | CCOC(=O)CC[C@H](NC(=O)c1ccc(N(C)Cc2cnc3nc(N)nc(N)c3n2)c2ccccc12)C(=O)OCC | 25.5% | 72.6% | 46.3% | 29.4% | 13.8% | 51.7% | 22.4% | 9.28% (active) | 27.5% | 36.9% | 28.3 | 18.8% | 62.1% | 59.4% | 48.7% | 32.9% | 24.3% | 26.1% | 25.3% | 23%
